Data from paper PMC4552634, “A New Set of Chemical Starting Points with Plasmodium falciparum Transmission-Blocking Potential for Antimalarial Drug Discovery” (PLoS ONE, 2015).
Hit rate of the full screen: of about 13,000 compounds, about 3,200 (25%) showed an effect of 50% or more. The list shows a part of the results.

system: P. falciparum stage V gametocytes; parameters: BacTiter-Glo ATP luminescence viability of purified stage V gametocytes in 384-well plates, per cent inhibition versus DMSO; settings: 48 h, 5 µM; inhibitor

Compared with CCC[C@@H]([C@@H](CC1CCCCC1)C(=O)N[C@H](C(=O)Nc1nccc(N)n1)C(C)(C)C)N(O)C=O [TCMDC-138127], COc1ccc2nccc(NC(=O)N3CCC(NCc4cc5ccccc5[nH]4)CC3)c2n1 [TCMDC-140671] is lower in “% Inhibition” value: 6.724% for the first, -10.57% for the second.

Compared with NC12CC3CC(CC(C3)C1)C2 [TCMDC-125869], O=C(/C=C/c1ccc(Cl)c(Cl)c1)NC1CCC(CN2CCC(c3coc4ccccc34)CC2)CC1 (stereo not drawn) [TCMDC-140260] is lower in “% Inhibition” value: 6.577% for the first, -37.97% for the second.

First: CC(C)NC(=O)c1cccc(-c2cccc(OCCN3CCSCC3c3ccccc3)c2)c1 (stereo not drawn) [TCMDC-134384]
Second: O=C(Nc1ccc(-c2ccccc2)cc1)Nc1cccc(Cn2cnc(N3CCCNCC3)cc2=O)c1 [TCMDC-133363]
The “% Inhibition” value of the first is higher: 34.28% for the first, -19.33% for the second.

Compared with O=C(/C=C/c1ccc(Cl)c(Cl)c1)Nc1cccc(CN2CCC(c3c[nH]c4ccc(O)cc34)CC2)c1 [TCMDC-139634], Cc1cccc2[nH]cc(C3CCN(CC4CCC(NC(=O)/C=C/c5ccc(Cl)c(Cl)c5)CC4)CC3)c12 (stereo not drawn) [TCMDC-140137] is higher in “% Inhibition” value: -96.41% for the first, 108% for the second.

Going from COC(=O)CCCCOc1cc(Cc2cnc(N)nc2N)cc(OC)c1OC [TCMDC-138041] to COc1cc2c(C3CCN(CC4CCC(NC(=O)/C=C/c5ccc(Cl)c(Cl)c5)CC4)CC3)c[nH]c2cn1 (stereo not drawn) [TCMDC-140245], the “% Inhibition” value rises from 1.908% to 13.08%.

First: Cc1cccc2c(C3CCN(CC4CCC(NC(=O)/C=C/c5ccc(Cl)c(Cl)c5)CC4)CC3)c[nH]c12 (stereo not drawn) [TCMDC-139639]
Second: O=C(Nc1ccc(N2CCNCC2)cc1)c1ccn2ncc(-c3cccc(Cl)c3)c2n1 [TCMDC-132663]
The “% Inhibition” value of the first is lower: 73.81% for the first, 113.1% for the second.

Going from Cc1cc(Cl)ccc1N(Cc1ccccc1)c1ccnc(Cl)n1 [TCMDC-138722] to O=C(Nc1cccc(Cl)c1)c1cnc(N2CCN(c3ccncc3)CC2)c(Cl)c1 [TCMDC-134600], the “% Inhibition” value rises from -10.33% to 12.94%.

Going from Cc1cc(C)nc(-n2[nH]c(C)c(Cc3ccc(C(C)(C)C)cc3)c2=O)n1 [TCMDC-125382] to Cc1ccc(Cn2cnc(N3CC(C)NC(C)C3)cc2=O)cc1NC(=O)Nc1ccc(-c2ccccc2)cc1 (stereo not drawn) [TCMDC-133371], the “% Inhibition” value rises from 16.36% to 24.76%.

Going from Oc1ccc(CCNc2nc(NCc3ccccc3-c3cccc(Cl)c3)nc(N3CCNCC3)n2)cc1 [TCMDC-133784] to Cc1ccc(Cn2nc(Cl)c(N3CCNCC3)cc2=O)cc1NC(=O)Nc1ccc(-c2ccccc2)cc1 [TCMDC-141698], the “% Inhibition” value rises from -2.358% to 114.4%.

First: O=C(Nc1ccc(-c2ccccc2)cc1)Nc1cccc(Cn2nc(Cl)c(N3CCNCC3)cc2=O)c1 [TCMDC-141694]
Second: O=C(Nc1ccc(-c2ccccc2)cc1)Nc1cccc(Cn2nc(Cl)c(N3CCCNCC3)cc2=O)c1 [TCMDC-141695]
The “% Inhibition” value of the first is lower: -35.56% for the first, 3.325% for the second.

First: Cc1c(Cn2nc(Cl)c(N3CCNCC3)cc2=O)cccc1NC(=O)Nc1ccc(-c2ccccc2)cc1 [TCMDC-141699]
Second: Cc1ccc(Cn2nc(Cl)c(N3CCCNCC3)cc2=O)cc1NC(=O)Nc1ccc(-c2ccccc2)cc1 [TCMDC-141697]
The “% Inhibition” value of the first is lower: 65.88% for the first, 91.1% for the second.

Compared with O=C(Nc1ccc(Cn2nc(Cl)c(N3CCCNCC3)cc2=O)cc1)Nc1ccc(-c2ccccc2)cc1 [TCMDC-141696], O=C(Nc1ccc(Cn2nc(Cl)c(N3CCNCC3)cc2=O)cc1)Nc1ccc(-c2ccccc2)cc1 [TCMDC-141700] is lower in “% Inhibition” value: -10.1% for the first, -30.94% for the second.

Going from Cc1ccc(Cn2nc(N3CCNCC3)ccc2=O)cc1NC(=O)Nc1ccc(-c2ccccc2)cc1 [TCMDC-132580] to O=C(Nc1ccc(Cn2nc(Cl)c(N3CCCNCC3)cc2=O)cc1)c1ccc(-c2ccccc2)cc1 [TCMDC-141693], the “% Inhibition” value falls from 107.8% to 29.71%.

For COc1ccc(NC(=O)Nc2ccc(-c3ccccc3)cc2)cc1Cn1nc(Cl)c(N2CCCNCC2)cc1=O [TCMDC-141724], the “% Inhibition” value was 21.4%.
